# Assay results: the supplement of paper PMC12297408
# Counter-ions that a name gives are not always drawn. Values without a mark were called inactive.
# Tested on: Plasmodium falciparum NF54/iGP1_RE9H ulg8 stage V gametocytes
# Assay: gametocyte viability (luciferase signal relative to DMSO control) (% of DMSO control); higher = less gametocytocidal activity, active = 50 or less
# Conditions: concentration: 1 µM; exposure time: 72 h
# Experimental: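 Synchronous P. falciparum NF54/iGP1_RE9H ulg8 mature stage V gametocytes (day 12) were exposed to Cayman Epigenetics Screening Library compounds at 10 µM or 1 µM for 72 h at 37 °C. Viability was read as RE9H luciferase bioluminescence, normalised to DMSO plate controls (100%); 50 µM methylene blue was the positive control.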
row,SMILES,gametocyte viability
1,CN(C)NC(=O)CCC(=O)O [Daminozide],95.2
2,"Cc1sc2c(c1C)C(c1ccc(Cl)cc1)=NC(CC(=O)O)c1nnc(C)n1-2 (single isomer, unassigned; (+)) [(+)-JQ1 (free acid)]",85.8
3,COc1cc(C(=O)N2CC[C@@H](O)[C@@H](N)C2)cc2nc(-c3cc4ccccc4n3CC3CC3)n(C)c12 [GSK484 (hydrochloride)],94.7
4,C[S+]([O-])CCCCN=C=S (centres undefined) [Sulforaphane],99.8
5,Cc1sc2c(c1C)C(c1ccc(Cl)cc1)=N[C@@H](CC(N)=O)c1nnc(C)n1-2,90.9
6,N[C@@H]1C[C@H]1c1ccccc1 [Tranylcypromine (hydrochloride)],91.7
7,CC1=CC(=O)c2c(O)cccc2C1=O [Plumbagin],71.2

# Same assay, conditions: concentration: 10 µM; exposure time: 72 h
row,SMILES,gametocyte viability
1,CN(C)NC(=O)CCC(=O)O [Daminozide],88.8
2,"Cc1sc2c(c1C)C(c1ccc(Cl)cc1)=NC(CC(=O)O)c1nnc(C)n1-2 (single isomer, unassigned; (+)) [(+)-JQ1 (free acid)]",88.2
3,COc1cc(C(=O)N2CC[C@@H](O)[C@@H](N)C2)cc2nc(-c3cc4ccccc4n3CC3CC3)n(C)c12 [GSK484 (hydrochloride)],41.8 (active)
4,C[S+]([O-])CCCCN=C=S (centres undefined) [Sulforaphane],96.2
5,Cc1sc2c(c1C)C(c1ccc(Cl)cc1)=N[C@@H](CC(N)=O)c1nnc(C)n1-2,93.5
6,N[C@@H]1C[C@H]1c1ccccc1 [Tranylcypromine (hydrochloride)],91.4
7,CC1=CC(=O)c2c(O)cccc2C1=O [Plumbagin],16.7 (active)
